Drawing on PubChem BioAssay, this text covers GFP response vs DMSO for 18 compounds.

SMILES strings stand for the structures. A number with no mark means an inactive call. The source made the active and inactive calls.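 The calls were made as follows: active = GFP response above 150% of the DMSO control; inconclusive = Fewer than 70 cells counted for a yeast strain; inactive = the rest.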

The nature of the assay: modulators of MEP2-GFP levels in yeast, confirmation, S. cerevisiae, flow cytometry GFP, cherry picks (AID 2272).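 Also: ratio of well signal to plate DMSO mean so 100% equals DMSO level.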 To be noted: S. cerevisiae MEP2-GFP strain, 3 h, at 10 µM, active compounds read high. On the technique in general: A flow cytometer gives signals particle by particle.
Turning to `O=C1c2ccccc2-c2onc3ccc(Oc4ccccc4)c1c23`, the GFP response vs DMSO was 113%.
Then `CCOc1nnc(C)c2c(C)n(-c3cccc(OC)c3)nc12`, with 102%; and `O=C(C#Cc1ccccc1)c1cccc([N+](=O)[O-])c1`, with 121%.
For the compound `COC(=O)c1ccc2nc(Nc3nc4c(F)cc(F)cc4s3)sc2c1`, the GFP response vs DMSO is 101%.
Take `O=C(C#Cc1cccc([N+](=O)[O-])c1)c1ccccc1`: the GFP response vs DMSO was 133%.
Then `COC(=O)n1c(=S)oc2cc(Cl)ccc21`, with 141%.
For `O=C(/C=C/c1ccc(Cl)c([N+](=O)[O-])c1)c1cccnc1` the value was 105%; for `COCCN1C(=O)/C(=C/c2ccc(N3CCCC3)cc2C)SC1=S`, 143%; for `N=c1c(C(=O)NCc2ccco2)cc2c(=O)n3ccccc3nc2n1CCc1ccccc1`, 100%.
In the case of `COc1cccc2sc(Nc3nc(-c4ccccn4)cs3)nc12`, the GFP response vs DMSO was 124%.
For `Oc1ccc2ccccc2c1/C=N/Nc1nnc(-c2ncc[nH]2)c2ccccc12` the value was 137%; for `CN(C)c1ccc(/C=C/C(=O)c2cccc(Br)c2)cc1`, 112%.
As to `CN(c1ccccc1)c1ccc(/C=c2\s/c(=C(/C#N)C(=O)C(C)(C)C)n(Cc3ccco3)c2=O)cc1`, the GFP response vs DMSO was 309% (active).
`CS(=O)(=O)N1N=C(c2ccccc2)CC1c1ccc2c(c1)OCO2` (stereo not drawn): the GFP response vs DMSO is 1140% (active).
For `CCOC(=O)N1CCN(C(=O)CCc2ccc(S(=O)(=O)NCCc3ccccc3)cc2)CC1` the value was 101%; for `CC(C)(C)c1ccc(C(=O)CC(Sc2ccc(Cl)cc2)C(=O)O)cc1` (stereo not drawn), 101%; for `Cc1cc(C)c(C(=O)Cn2cnc3cc([N+](=O)[O-])ccc3c2=O)cc1C`, 99.3%.
As to `CC(C)(C)C(=O)/C=c1\s/c(=C\c2ccc(-c3ccc([N+](=O)[O-])cc3)o2)c(=O)n1CC(=O)NC(N)=O`, the GFP response vs DMSO was 112%.
